# ± gives the standard deviation of the averaged measurements. About 5,400 targets were measured; listed, in parts, are those with the largest changes and a random draw of the rest.
# What was measured:
# Assay in all cases: NP40-soluble protein abundance relative to vehicle (solubility fold change) (ratio); higher = more soluble protein in presence of GTP
# ARHGAP1 = target: T1, ARHGAP1 (UniProt Q07960)
# T1 sequence (whole entry): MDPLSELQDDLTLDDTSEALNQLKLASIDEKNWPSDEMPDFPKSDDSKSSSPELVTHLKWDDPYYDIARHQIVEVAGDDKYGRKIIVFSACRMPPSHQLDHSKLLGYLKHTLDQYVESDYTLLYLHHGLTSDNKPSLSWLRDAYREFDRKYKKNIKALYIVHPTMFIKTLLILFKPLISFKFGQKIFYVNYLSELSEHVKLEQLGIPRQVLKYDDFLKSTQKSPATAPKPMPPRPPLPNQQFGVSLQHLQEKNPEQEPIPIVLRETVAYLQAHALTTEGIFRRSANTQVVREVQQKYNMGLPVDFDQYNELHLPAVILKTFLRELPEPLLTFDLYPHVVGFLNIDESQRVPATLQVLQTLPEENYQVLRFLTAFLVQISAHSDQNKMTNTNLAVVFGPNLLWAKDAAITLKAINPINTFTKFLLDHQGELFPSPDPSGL
# How it was run: (§1)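 Values are fold changes against the detergent-processed vehicle, based on vsn-normalised intensities. Jurkat crude lysate was treated at eight concentrations from 0.1 to 10 mM (10 min at room temperature, then 3 min at 37 °C), solubilised with 0.8% NP40 and benzonase, ultracentrifuged and analysed by TMT-labelled LC-MS/MS over three independent experiments.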
# [1] = target: T2, UniProt Q08170|A0A0D9SEM4
# T2 sequence (whole entry): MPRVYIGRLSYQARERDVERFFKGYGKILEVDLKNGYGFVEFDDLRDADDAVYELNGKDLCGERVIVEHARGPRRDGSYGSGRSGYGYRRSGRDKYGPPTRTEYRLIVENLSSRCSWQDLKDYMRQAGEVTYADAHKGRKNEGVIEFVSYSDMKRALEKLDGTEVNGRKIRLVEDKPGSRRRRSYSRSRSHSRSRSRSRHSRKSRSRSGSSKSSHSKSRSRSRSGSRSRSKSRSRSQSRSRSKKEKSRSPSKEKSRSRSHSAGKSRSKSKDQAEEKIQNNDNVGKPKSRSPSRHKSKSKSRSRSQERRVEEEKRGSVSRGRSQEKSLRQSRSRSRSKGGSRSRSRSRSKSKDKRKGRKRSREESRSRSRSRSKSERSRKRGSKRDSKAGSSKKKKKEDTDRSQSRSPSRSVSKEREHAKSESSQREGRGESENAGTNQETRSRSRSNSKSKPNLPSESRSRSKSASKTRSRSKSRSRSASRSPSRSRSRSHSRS
# How it was run: as §1
# [2] = target: T3, UniProt Q4ADV7|Q4ADV7-3|Q4ADV7-2
# T3 sequence (whole entry): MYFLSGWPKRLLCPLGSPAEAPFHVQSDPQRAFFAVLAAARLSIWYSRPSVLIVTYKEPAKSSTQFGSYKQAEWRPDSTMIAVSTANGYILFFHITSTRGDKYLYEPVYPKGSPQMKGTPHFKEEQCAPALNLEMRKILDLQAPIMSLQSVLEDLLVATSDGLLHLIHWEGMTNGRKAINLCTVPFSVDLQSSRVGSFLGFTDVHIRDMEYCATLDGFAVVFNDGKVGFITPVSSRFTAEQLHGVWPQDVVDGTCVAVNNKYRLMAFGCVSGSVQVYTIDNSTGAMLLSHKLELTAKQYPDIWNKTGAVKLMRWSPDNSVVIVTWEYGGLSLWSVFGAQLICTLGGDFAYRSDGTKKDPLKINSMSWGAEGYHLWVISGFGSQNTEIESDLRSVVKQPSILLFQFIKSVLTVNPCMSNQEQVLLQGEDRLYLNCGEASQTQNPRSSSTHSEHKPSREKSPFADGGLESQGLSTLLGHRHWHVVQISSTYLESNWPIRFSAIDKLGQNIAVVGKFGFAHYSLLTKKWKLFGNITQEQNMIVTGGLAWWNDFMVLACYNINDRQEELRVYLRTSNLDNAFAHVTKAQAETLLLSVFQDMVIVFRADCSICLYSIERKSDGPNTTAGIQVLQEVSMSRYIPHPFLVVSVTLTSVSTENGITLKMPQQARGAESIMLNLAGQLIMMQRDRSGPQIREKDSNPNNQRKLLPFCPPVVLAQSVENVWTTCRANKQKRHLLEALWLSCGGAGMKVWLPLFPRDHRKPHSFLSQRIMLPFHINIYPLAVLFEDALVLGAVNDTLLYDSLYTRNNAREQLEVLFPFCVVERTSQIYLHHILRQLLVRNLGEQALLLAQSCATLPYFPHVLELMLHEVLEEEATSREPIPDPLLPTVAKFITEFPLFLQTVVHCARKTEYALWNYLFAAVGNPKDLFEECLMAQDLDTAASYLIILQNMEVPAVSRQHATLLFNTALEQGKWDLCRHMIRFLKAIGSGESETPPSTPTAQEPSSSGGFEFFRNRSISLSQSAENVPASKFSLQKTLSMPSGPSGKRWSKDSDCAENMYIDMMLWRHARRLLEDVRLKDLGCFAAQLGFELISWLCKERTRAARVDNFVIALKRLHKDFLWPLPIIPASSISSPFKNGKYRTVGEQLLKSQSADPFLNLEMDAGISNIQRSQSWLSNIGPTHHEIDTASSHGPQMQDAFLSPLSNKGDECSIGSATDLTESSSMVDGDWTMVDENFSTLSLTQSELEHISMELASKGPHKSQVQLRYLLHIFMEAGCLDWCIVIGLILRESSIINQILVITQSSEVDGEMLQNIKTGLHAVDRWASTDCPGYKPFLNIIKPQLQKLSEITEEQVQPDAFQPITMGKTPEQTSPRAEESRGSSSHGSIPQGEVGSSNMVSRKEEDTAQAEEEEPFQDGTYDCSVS
# How it was run: as §1
# UniProt Q68CQ4 = target: T4, UniProt Q68CQ4
# T4 sequence (whole entry): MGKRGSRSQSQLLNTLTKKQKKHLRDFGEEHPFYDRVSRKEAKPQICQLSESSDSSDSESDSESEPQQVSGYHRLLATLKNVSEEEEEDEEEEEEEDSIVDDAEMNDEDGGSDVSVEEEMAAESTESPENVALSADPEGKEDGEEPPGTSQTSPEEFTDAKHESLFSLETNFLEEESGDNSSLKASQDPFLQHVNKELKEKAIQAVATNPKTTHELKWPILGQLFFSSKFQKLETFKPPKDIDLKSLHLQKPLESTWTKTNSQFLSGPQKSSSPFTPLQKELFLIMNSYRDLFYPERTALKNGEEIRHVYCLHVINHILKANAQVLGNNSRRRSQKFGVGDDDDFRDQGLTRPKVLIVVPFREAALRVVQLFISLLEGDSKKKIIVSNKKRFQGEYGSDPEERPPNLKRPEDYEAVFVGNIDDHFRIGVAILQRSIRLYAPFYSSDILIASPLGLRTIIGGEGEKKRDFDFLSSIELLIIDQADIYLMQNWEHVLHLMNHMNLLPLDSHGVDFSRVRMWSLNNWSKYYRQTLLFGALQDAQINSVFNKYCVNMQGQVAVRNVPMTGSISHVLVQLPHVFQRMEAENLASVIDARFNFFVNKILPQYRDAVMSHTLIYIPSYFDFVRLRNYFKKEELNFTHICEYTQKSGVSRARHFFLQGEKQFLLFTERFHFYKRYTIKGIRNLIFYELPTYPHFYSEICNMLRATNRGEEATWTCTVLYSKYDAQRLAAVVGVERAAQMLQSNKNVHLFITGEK
# How it was run: as §1
# [3] = target: T5, UniProt Q6ULP2|Q6ULP2-2|Q6ULP2-4|Q6ULP2-5|Q6ULP2-3
# T5 sequence (whole entry): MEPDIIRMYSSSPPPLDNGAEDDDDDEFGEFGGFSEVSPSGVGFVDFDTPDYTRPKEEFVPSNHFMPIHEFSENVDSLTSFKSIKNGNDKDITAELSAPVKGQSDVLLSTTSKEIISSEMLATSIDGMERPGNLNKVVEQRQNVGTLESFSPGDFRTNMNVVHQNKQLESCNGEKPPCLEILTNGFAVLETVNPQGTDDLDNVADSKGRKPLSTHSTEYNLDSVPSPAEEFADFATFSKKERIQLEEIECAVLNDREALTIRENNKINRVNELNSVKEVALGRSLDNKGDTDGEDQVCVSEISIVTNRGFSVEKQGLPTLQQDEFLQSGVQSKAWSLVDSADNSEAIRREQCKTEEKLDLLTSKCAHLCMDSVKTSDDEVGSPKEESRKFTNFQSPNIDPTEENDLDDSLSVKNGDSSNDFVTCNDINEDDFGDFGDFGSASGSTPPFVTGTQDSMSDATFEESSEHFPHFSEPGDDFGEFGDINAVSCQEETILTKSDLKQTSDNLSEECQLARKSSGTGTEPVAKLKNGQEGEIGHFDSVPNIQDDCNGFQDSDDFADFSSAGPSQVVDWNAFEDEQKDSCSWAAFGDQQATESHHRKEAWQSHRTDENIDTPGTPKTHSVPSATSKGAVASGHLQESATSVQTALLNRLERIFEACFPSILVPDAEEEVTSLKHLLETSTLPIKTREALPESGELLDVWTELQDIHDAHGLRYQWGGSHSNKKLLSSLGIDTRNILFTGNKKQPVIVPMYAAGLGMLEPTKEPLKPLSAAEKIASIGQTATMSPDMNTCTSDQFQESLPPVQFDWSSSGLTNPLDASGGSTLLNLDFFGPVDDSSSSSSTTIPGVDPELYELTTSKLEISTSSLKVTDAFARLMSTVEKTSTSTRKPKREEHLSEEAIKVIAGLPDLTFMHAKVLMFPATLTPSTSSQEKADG
# How it was run: as §1
smiles,measurement,setting,value
Nc1nc2c(ncn2[C@@H]2O[C@H](COP(=O)(O)OP(=O)(O)OP(=O)(O)O)[C@@H](O)[C@H]2O)c(=O)[nH]1 [guanosine triphosphate],NP40-soluble protein abundance,ARHGAP1; concentration: 0.1mM,0.963 ± 0.015
same,NP40-soluble protein abundance,ARHGAP1; concentration: 0.5mM,0.961 ± 0.012
same,NP40-soluble protein abundance,ARHGAP1; concentration: 1mM,0.952 ± 0.011
same,NP40-soluble protein abundance,ARHGAP1; concentration: 2mM,0.93 ± 0.045
same,NP40-soluble protein abundance,ARHGAP1; concentration: 4mM,0.942 ± 0.042
same,NP40-soluble protein abundance,ARHGAP1; concentration: 6mM,0.911 ± 0.037
same,NP40-soluble protein abundance,ARHGAP1; concentration: 8mM,0.867 ± 0.06
same,NP40-soluble protein abundance,ARHGAP1; concentration: 10mM,0.908 ± 0.064
same,NP40-soluble protein abundance,[1]; concentration: 0.1mM,0.928 ± 0.042
same,NP40-soluble protein abundance,[1]; concentration: 0.5mM,1.23 ± 0.055
same,NP40-soluble protein abundance,[1]; concentration: 1mM,1.27 ± 0.028
same,NP40-soluble protein abundance,[1]; concentration: 2mM,1.15 ± 0.052
same,NP40-soluble protein abundance,[1]; concentration: 4mM,0.94 ± 0.034
same,NP40-soluble protein abundance,[1]; concentration: 6mM,1.09 ± 0.042
same,NP40-soluble protein abundance,[1]; concentration: 8mM,1.2 ± 0.053
same,NP40-soluble protein abundance,[1]; concentration: 10mM,1.08 ± 0.035
same,NP40-soluble protein abundance,[2]; concentration: 0.1mM,1.09 ± 0.11
same,NP40-soluble protein abundance,[2]; concentration: 0.5mM,1.13 ± 0.091
same,NP40-soluble protein abundance,[2]; concentration: 1mM,1.02 ± 0.04
same,NP40-soluble protein abundance,[2]; concentration: 2mM,1.07 ± 0.077
same,NP40-soluble protein abundance,[2]; concentration: 4mM,1.12 ± 0.18
same,NP40-soluble protein abundance,[2]; concentration: 6mM,0.946 ± 0.025
same,NP40-soluble protein abundance,[2]; concentration: 8mM,0.92397 ± 0.00016
same,NP40-soluble protein abundance,[2]; concentration: 10mM,0.963 ± 0.19
same,NP40-soluble protein abundance,UniProt Q68CQ4; concentration: 0.1mM,1.02 ± 0.068
same,NP40-soluble protein abundance,UniProt Q68CQ4; concentration: 0.5mM,1.02 ± 0.051
same,NP40-soluble protein abundance,UniProt Q68CQ4; concentration: 1mM,1.01 ± 0.048
same,NP40-soluble protein abundance,UniProt Q68CQ4; concentration: 2mM,0.992 ± 0.04
same,NP40-soluble protein abundance,UniProt Q68CQ4; concentration: 4mM,0.999 ± 0.026
same,NP40-soluble protein abundance,UniProt Q68CQ4; concentration: 6mM,0.994 ± 0.042
same,NP40-soluble protein abundance,UniProt Q68CQ4; concentration: 8mM,1.02 ± 0.046
same,NP40-soluble protein abundance,UniProt Q68CQ4; concentration: 10mM,1.03 ± 0.048
same,NP40-soluble protein abundance,[3]; concentration: 0.1mM,1.01 ± 0.098
same,NP40-soluble protein abundance,[3]; concentration: 0.5mM,1.02 ± 0.066
same,NP40-soluble protein abundance,[3]; concentration: 1mM,0.979 ± 0.064
same,NP40-soluble protein abundance,[3]; concentration: 2mM,1 ± 0.044
same,NP40-soluble protein abundance,[3]; concentration: 4mM,1.06 ± 0.041
same,NP40-soluble protein abundance,[3]; concentration: 6mM,1 ± 0.023
same,NP40-soluble protein abundance,[3]; concentration: 8mM,1.03 ± 0.033
same,NP40-soluble protein abundance,[3]; concentration: 10mM,1.02 ± 0.042
